p53 reactivator: mutant p53 re-activation in reporter cells; H1299 p53-A138V BP100-luciferase reporter, luminescence, 24 h; 320,000 tested, 0.063% active; Potency, µM (highest dose often 92.2 µM), for inactives: top-dose activity change, positive = activation, most hits filed as activators; further: % of control where 0% means no effect; nearly all actives have a fitted effect of over 45% in size
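H1299 (p53-null), stable ts p53-A138V + BP100-Luc; 1000 cells/well, Opti-MEM/10% FBS; cpd 4 pt, 1:5; 24 h, 37 deg C, 5% CO2; detection reagent 10 min RT; luminescence.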
FLuc modulator: inhibits or activates purified firefly luciferase, miR-21 counter-screen; purified FLuc, Km substrates, luminescence inhibition; Potency, µM (highest dose often 57.5 µM), for the others: top-dose activity change, negative = inhibition, actives largely listed as inhibitors; 360,000 tested, 6.9% active;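 further: plate controls were vehicle for no effect and reference inhibitor for full effect; nearly all actives have a fitted effect of over 55% in size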
Target sequence (P08659 whole entry, looked up): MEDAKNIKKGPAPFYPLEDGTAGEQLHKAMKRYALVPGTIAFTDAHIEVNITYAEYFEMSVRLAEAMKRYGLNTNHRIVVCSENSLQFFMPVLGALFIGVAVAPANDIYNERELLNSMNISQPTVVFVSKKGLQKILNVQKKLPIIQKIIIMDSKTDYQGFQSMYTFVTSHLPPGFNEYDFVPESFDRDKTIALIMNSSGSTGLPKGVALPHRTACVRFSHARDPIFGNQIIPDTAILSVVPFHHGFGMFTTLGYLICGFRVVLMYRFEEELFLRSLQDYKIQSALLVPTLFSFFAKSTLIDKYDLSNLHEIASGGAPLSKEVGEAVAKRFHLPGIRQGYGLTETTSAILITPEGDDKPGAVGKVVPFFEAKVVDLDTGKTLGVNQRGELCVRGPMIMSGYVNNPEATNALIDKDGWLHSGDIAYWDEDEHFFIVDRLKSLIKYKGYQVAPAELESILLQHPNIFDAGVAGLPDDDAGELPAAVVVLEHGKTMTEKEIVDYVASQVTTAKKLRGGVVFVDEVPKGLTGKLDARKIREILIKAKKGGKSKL
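Biochemical qHTS of compounds, final roughly 60 µM downward over six points, against 10 nM purified firefly luciferase using Km concentrations of substrates (10 uM D-luciferin, 10 uM ATP) in Tris acetate pH 7.5 buffer; luminescence output.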
Rab9 promoter act: activates the Rab9 promoter; Huh7 Rab9 promoter-luciferase reporter, luminescence, 24 h; Potency, µM (titrated, usually from 9.22 µM), for the others: at the highest dose activation, negative = inhibition, hits mostly activators; 320,000 tested, 2.8% active; AID 485297; further: % of control where 0% means no effect; nearly all actives have a fitted effect of over 60% in size
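Steps: seed 1500 Huh7 Rab9-luc cells per well, rest 2 h at 37 °C; add compound in DMSO; incubate 24 h; add luciferase reagent, 10 min ambient; read luminescence.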
ELG1 genotoxic: genotoxicity induction in ELG1-luciferase HEK293T cells; HEK293T ELG1-luciferase reporter, luminescence, 16 h; Potency, µM (titrated, usually from 46 µM), without a hit: at the top dose activity change, positive = activation, usual class: activators; 330,000 tested, 1.3% active; further: % of control where 0% means no effect; nearly all actives have a fitted effect of over 60% in size
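16 hr compound incubation (37 °C, 5% CO2) of HEK293T cells carrying luciferase-tagged ELG1; luciferase then measured by ONE-Glo luminescence after 30 min at RT.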
SMN2 splice up: SMN2 splice variant enhancement; Potency, µM (top dose mostly 46.1 µM), inactives show at the highest dose activity change, positive = activation, hits mostly activators; HEK293 SMN2-luciferase splicing reporter, luminescence, 30-36 h; 210,000 tested, 2.8% active; further: % of control where 0% means no effect; nearly all actives have a fitted effect of over 55% in size
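HEK293 cells carry an SMN2 minigene-luciferase reporter in which exon 7 inclusion puts luciferase in frame. Cells were seeded at 2000 cells/well, attached for 10-12 hours, then exposed to compounds for 30-36 hours at 37C before ONE-Glo luminescence.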
NPC1 promoter act: activates the NPC1 promoter; Huh7 NPC1 promoter luciferase reporter, 24 h; Potency, µM (top dose mostly 9.22 µM), inactives show at the highest dose activation, actives largely listed as activators; 320,000 tested, 2.4% active; AID 485313; further: % of control where 0% means no effect; nearly all actives have a fitted effect of over 60% in size
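Stable NPC1-promoter luciferase Huh7 line; cpd (DMSO) 24 h, 37 °C, 5% CO2; Amplite luciferase reagent 10 min RT; luminescence readout. qHTS format.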
Active calls of the source: *; ? = inconclusive; · = not tested or not shown; [ ] = another dose, or the depositor's remark. Only some compounds are listed: those with a hit (about 7.4% of all), similar ones and a draw of the others. The call rests on the fitted dose curve; in most records, active means well fitted curve in the direction sought with a large enough effect; inconclusive means small, poorly fitted or top-dose-only effect, or another doubt; inactive means no such curve, though single readings can be large; an effect the other way counts as inactive or inconclusive. Potency means the concentration at half of the fitted maximal effect.

SMILES	p53 reactivator	FLuc modulator	Rab9 promoter act	ELG1 genotoxic	SMN2 splice up	NPC1 promoter act
COc1ccc(NC(=O)Nc2ccc3c(c2)C(=O)N([C@@H](C)CO)C[C@@H](C)[C@@H](CN(C)S(=O)(=O)c2cccs2)O3)cc1	0.6%	·	·	-1.3%	·	·
CCOC(=O)Cc1csc(NC(=O)/C=C\c2ccccc2)n1	0.5%	5.36µM*	8.6%	-1.5%	4.3%	22.4%
O=C(/C=C/c1ccc(N2CCCCC2)c([N+](=O)[O-])c1)c1ccc(S(=O)(=O)N2CCCC2)cc1	0.9%	-5.4%	-6.2%	17.5%	-53.8%	-7.0%
COc1ccc(CCNC(=O)Cn2c(=O)c3cccn3c3ccc(F)cc32)c(OC)c1	·	-15.5%	·	·	·	·
CCn1c(/C=N/c2nc3ccccc3n2C)nc2ccccc21	?	-17.4%	1.6%	-2.4%	-6.3%	-2.0%
O=C(Nc1ccc(F)cc1)c1nsc(Cl)c1Cl	?	4.78µM*	3.16µM*	?	11.2µM*	3.55µM*
COC(=O)c1cc(C)sc1NC(=O)CN1CCN(C(=O)C2CCCO2)CC1 (centres undefined)	-22.5%	0.849µM*	-42.8%	-19.5%	·	-38.7%
COC(=O)c1ccc(COc2ccc(/C=N/N3CCN(C)CC3)cc2)cc1	-2.8%	23.9µM*	1.12µM*	?	5.62µM*	?
Cn1cccc1C(=O)C(=O)Nc1cc(Cl)cc(Cl)c1	9.0%	?	?	24.7%	-4.4%	?
CC1CCCCN1C(=O)CSc1nnc(-c2ccccc2F)o1 (centres undefined)	?	?	2.51µM*	?	·	2.51µM*
O=C(Cn1c(SCC(=O)Nc2ccc(F)cc2)nc2ccccc21)NCc1ccc(Cl)cc1	·	-1.2%	·	·	·	·
Cc1ccc(NC(=O)CN2CCN(C(=O)c3ccco3)CC2)cc1	-0.6%	-2.1%	-4.2%	0.0%	·	-5.8%
Cc1nc(/C(N)=N/OC(=O)c2ccc(Cl)cc2)c(C(F)(F)F)o1	7.4%	7.57µM*	-3.0%	2.9%	·	-5.1%
CN1CCCC2(CCN(C(=O)c3cc(C(F)(F)F)cc(C(F)(F)F)c3)CC2)C1	·	·	·	·	6.8%	·
Nc1ccc(-c2cc(N)n(-c3ccccc3)n2)cc1	4.7%	?	?	9.3%	?	0.1%
O=C(NCC1CC1)c1ccc2c3n(nc2c1)-c1ccccc1CO3	12.7%	0.477µM*	?	?	·	0.355µM*
Cc1nn(-c2ccccc2)c(Cl)c1/C=N/NC(=O)c1[nH]ncc1Br	17.8%	0.601µM*	0.398µM*	1.46µM*	·	0.316µM*
CC(C)(C)CC(=O)O/N=C(\N)c1ccccn1	?	4.78µM*	0.631µM*	2.59µM*	7.08µM*	0.562µM*
Nc1c(C(=O)N/N=C/c2ccc(Cl)cc2)cnn1-c1ccccc1	1.0%	6.0%	?	13.7%	·	28.9%
CSC(=[SH+])N=N/C(=C1/C=CC=CN1)c1ccccn1.[Cu][Br]	·	·	·	·	-53.6%[9.22 µM]	·
Cc1noc(C)c1COc1ccccc1C(=O)N1CCN(S(=O)(=O)c2ccccc2F)CC1	3.4%	3.8%	-4.8%	23.1µM*	·	0.6%
COc1ccc(OCC(=O)Nc2nc3cc4c(cc3s2)OCCO4)cc1	10.7%	·	·	-1.6%	·	·
CCN(CC)C(=O)COc1ccc(/C(C)=N/NC(=O)c2ccccc2O)cc1	-1.2%	6.75µM*	?	18.0%	-16.3%	13.0%
O=C(Cn1nc(-c2ccc(Cl)cc2)ccc1=O)NCCc1ccccc1	·	0.1%	·	·	·	·
CCOc1ccc(OCCSc2nc(C)cc(=O)[nH]2)cc1	16.0%	13.5µM*	?	?	6.4%	?
SMILES	p53 reactivator	FLuc modulator	Rab9 promoter act	ELG1 genotoxic	SMN2 splice up	NPC1 promoter act
CCOc1cc(CNC(=O)c2ccc(NC(=O)c3nsc4ccccc34)cc2)ccc1OC	·	3.01µM*	·	·	·	·
Cc1ccc(-c2cn3nc(N4CCC(C(=O)Nc5ccccc5C)CC4)sc3n2)cc1	·	1.9%	·	·	·	·
CCOc1ccc(-n2c(SCC(=O)Nc3cc(C)on3)nc3c(c2=O)SCC3)cc1	15.3%	2.3%	4.8%	5.4%	·	-5.4%
COc1ccc(Br)c(C(=O)Nc2nc3ccccc3[nH]2)c1	21.1%	-12.4%	?	24.0%	·	?
Cn1nnc(-c2ccc(OCc3ccccc3F)cc2)n1	·	1.9µM*	1µM*	9.2µM*	8.91µM*	0.631µM*
CCOc1ccccc1N1CSC2=C(C#N)C(c3c(OC)ccc4ccccc34)CC(=O)N2C1 (centres undefined)	13.8%	7.57µM*	0.5%	-6.1%	5.0%	1.4%
O=C(Nc1cnc2ccccc2c1)c1ccncc1	25.9%	12µM*	3.16µM*	2.31µM*	21.5%	1.78µM*
CCCN1CCC(=O)N([C@H](CSc2ccc(Br)cc2)c2ccccc2)CC1	8.1%	16.9µM*	?	11.7%	·	22.2%
O=C(Nc1ccc(C(=O)N2CCN(c3ccccc3F)CC2)cc1)c1nsc2ccccc12	·	5.36µM*	·	·	·	·
O=c1ccc(-c2ccccc2)nn1Cc1c(F)cccc1Cl	·	-15.3%	·	·	-7.6%	·
O=[N+]([O-])c1ccc(C(c2sc3nc(-c4ccco4)nn3c2O)N2CCN(c3cccc(Cl)c3)CC2)cc1 (centres undefined)	·	19µM*	·	·	·	·
COc1ccc(C2C=C(c3ccccc3)Nc3nc(NC(=O)/C=C/c4ccc(Cl)cc4)nn32)cc1 (centres undefined)	·	-2.3%	·	·	·	·
C[C@@H]1c2ccccc2Cn2cc3c(c21)C(=O)c1cccc(OP(=O)(O)OCc2ccccc2)c1C3=O	·	·	·	·	-8.5%[9.22 µM]	·
Cc1nc(SCC(=O)Nc2ccc(OCc3ccccc3)cc2)n[nH]1	5.2%	12µM*	?	15.1%	·	27.4%
COc1ccc(CC(=O)O/N=C(\N)c2ccc(C)cc2)cc1	8.5%	16.9µM*	?	15.0%	·	?
N#Cc1cn(-c2ccccc2)nc1-c1ccc2c(c1)OCCO2	18.5%	-12.0%[2.3 µM]	3.98µM*	?	14.1µM*	?
COc1ccc(S(=O)(=O)N2CCCC2CNC(=O)c2cccc(OC)c2)cc1 (centres undefined)	6.2%	2.1%	2.0%	-2.0%	·	-0.8%
CCc1ccc(NC(=O)C(=O)NCc2ccccn2)cc1	4.3%	19µM*	3.55µM*	?	·	?
COC(=O)c1cccc(NC(=O)Cc2nc(-c3ccccc3)sc2-c2ccc(C)cc2)c1	5.1%	-1.4%	6.1%	-2.8%	4.6%	-6.6%
O=C(Nc1ccc(F)cc1)NC1CCCCC1	?	?	?	?	2.6%	?
Cc1cccc(NC(=O)Nc2ccc(Cl)cc2)n1	3.6%	?	?	16.1%	·	24.7%
COc1ccccc1NC(=O)C(C)OC(=O)CCCc1c[nH]c2ccccc12 (centres undefined)	-4.7%	-1.4%	1.7%	26.8%	·	-0.2%
O=C(NNC(=O)c1ccc2c(=O)n3c(nc2c1)CCC3)c1ccc(F)cc1	2.5%	0.1%	-1.6%	-3.9%	·	-2.9%
Cn1ncc(Br)c1C(=O)OCC(=O)Nc1nc(-c2ccccc2)cs1	?	-6.0%	-1.2%	0.7%	14.1µM*	21.6%
Cc1cc(C(=O)CN2C(=O)NC3(CCCCCC3)C2=O)c(C)n1C	28.0%	?	?	8.9%	·	25.4%

Screening results from PubChem BioAssay.
